In PubChem BioAssay (EPA / NIEHS):
Some compounds were tested as several samples or in several runs, with calls that do not always agree. The source made the active and inactive calls. Rule for the calls: active = hit-call score of the fitted dose curve at least 0.9, where 1 is the maximum; inactive = score below 0.9.

Assay: ATG_M_06_CIS: Attagene CIS-FACTORIAL HepG2 Assay for M06 Transcription Factor (Internal Marker) (AID 2282950)
Settings: HepG2 Attagene CIS-FACTORIAL M06 internal marker reporter; actives raise or lower the signal
Protocol: ATG_CIS is a cell-based, multiplexed-readout assay that uses HepG2, a human liver cell line, with measurements taken at 24 hours after chemical dosing in a 24-well plate.ATG_M_06_CIS is one of 52 assay component(s) measured or calculated from the ATG_CIS assay. It is designed to make measurements of mRNA induction, a form of inducible reporter, as detected with fluorescence intensity signals by Reverse transcription polymerase chain reaction (RT-PCR) and Capillary electrophoresis technology.Data from the assay component ATG_M_06_CIS was analyzed into 1 assay endpoint. This assay endpoint, ATG_M_06_CIS, was analyzed with bidirectional fitting relative to DMSO as the negative control and baseline of activity. Using a type of inducible reporter, measures of mRNA for gain or loss-of-signal activity can be used to understand the background control at the transcription factor-level as they relate to the gene . Furthermore, this assay endpoint can be referred to as a secondary readout, because this assay has produced multiple assay endpoints where this one serves a background control function. To generalize the intended target to other relatable targets, this assay endpoint is annotated to the background measurement intended target family, where the subfamily is internal marker.
Human liver HepG2 cells are transiently transfected with multiple reporter transcription units (MRTUs) in 6-well plates using FuGene 6 reagent (Roche; 3 ml FuGene/1 mg DNA). The MRTU constructs are regulated by a cis-regulating element (promoter). […] A major difference between the CIS and TRANS system is that in CIS activities of endogenous TFs are measured, whereas the TRANS assay evaluates changes in activities of exogenous, chimeric NR-Gal4 proteins. […] At the end of 24 hour incubation, total RNA was isolated using TriZol reagent (Invitrogen). The isolated RNA is then reverse-transcribed using oligo(dT) primer and Mo-MLV reverse transcriptase (Invitrogen) with DNAse I (Ambion) treatment for 30 min. The one-tenth of the produced cDNA was amplified by PCR using Taq DNA polymerase (Invitrogen) and two reporter sequence-specific primers. The PCR products were fluorescently labeled by primer extension with 6-arboxyfluorescein (6-FAM) 5'-labeled reporter sequence-specific primer (2 min at 95 C, 20 s at 68 C and 10 min at 72 C) and these products were digested with 5U of HpaI (New England Biolabs) for 2h at 37 C. The fragments were purified using Qiaquick PCR columns (Qiagen), analyzed on an ABI 3130xL genetic analyzer (Applied Biosystems) with peak positions identified by using a set of X-rhodamine (ROX)-labeled MapMarker1000 molecular weight standards (BioVentures). The raw capillary electrophoresis data was processed using Attagraph software (Attagene).

SMILES	outcome	AC50
CCC(=C(c1ccc(O)cc1)c1ccc(OCCN(C)C)cc1)c1ccccc1	inactive	11.7 µM (active)
Nc1cccc2c(N)cccc12	inactive	
COc1ccc([N+](=O)[O-])cc1N	inactive	
c1ccc2cc3c(ccc4ccccc43)cc2c1	inactive	
Cc1cc(CCN2CCN(c3nsc4ccccc34)CC2)cc2c1NC(=O)CC2(C)C	inactive	
CC(=O)CC(C)(C)O	inactive	
Cc1ccc(S(=O)(=O)O)c(C)c1	inactive	
COCC(C)OCC(C)O (stereo not given)	inactive	
CN1CCC[C@H]1c1cccnc1	inactive	
CC1=C(/C=C/C(C)=C/C=C/C(C)=C/C(=O)O)C(C)(C)CCC1	inactive	
CCC(C)(C)C1CCC(O)CC1 (stereo not given)	inactive	
CCCCCCCCC(=O)O	inactive	
OCCC(F)(F)C(F)(F)C(F)(F)C(F)(F)C(F)(F)C(F)(F)F	inactive	
O=C(O)c1ccccc1C(c1ccc(O)cc1)c1ccc(O)cc1	inactive	
O=C(O)Cc1cc(I)c(Oc2cc(I)c(O)c(I)c2)c(I)c1	inactive	
CCCCCCCCCCCCc1ccccc1S(=O)(=O)O	inactive	
CCCCCCC(=O)O	inactive	
CCCCOCCO	inactive	
C=C(C)C(=O)OCCC(F)(F)C(F)(F)C(F)(F)C(F)(F)C(F)(F)C(F)(F)F	inactive	
CC(O)CO (stereo not given)	inactive	

SMILES	outcome	AC50
CCCCC(CC)COC(=O)CCCCC(=O)OCc1ccccc1 (stereo not given)	inactive	
CC(C)(C)c1ccc(O)c(C(C)(C)C)c1	inactive	
OC1CCCCC1	inactive	
NC(=O)N(O)[C@@H]1C=C[C@H](Oc2cccc(Oc3ccc(F)cc3)c2)C1	inactive	
Oc1cc2ccccc2c2ccccc12	inactive	
COCC(C)O (stereo not given)	inactive	
NCC(F)(F)C(F)(F)C(F)(F)C(F)(F)C(F)(F)C(F)(F)C(F)(F)F	inactive	
FC(F)(I)C(F)(F)C(F)(F)C(F)(F)C(F)(F)C(F)(F)I	inactive	
OCCC(F)(F)C(F)(F)C(F)(F)C(F)(F)C(F)(F)C(F)(F)C(F)(F)C(F)(F)F	inactive	
CC(C)(C)c1cc(C(C)(C)C)c(O)c(C(C)(C)C)c1	inactive	
O=c1c(-c2ccc(O)cc2)coc2cc(O)ccc12	inactive	
CCc1nn(C2CCCCC2)c2cc(C3(C#N)CCC(C(=O)O)CC3)ccc12 (stereo not given)	inactive	
COC(=O)CCCCC(=O)OC	inactive	
CCCCC(CC)COC(=O)CCCCC(=O)OCC(CC)CCCC (stereo not given)	inactive	
CC(C)(C)CC(C)(C)c1ccc(O)c(-n2nc3ccccc3n2)c1	inactive	
Oc1cccc(O)c1	inactive	
NC(=O)N1C(=O)C(C(=O)c2cc(Cl)cs2)c2cc(F)c(Cl)cc21 (stereo not given)	inactive	
CN1CCN(c2ccccc2/C=C2\SCCN(c3ccc(Cl)c(Cl)c3)C2=O)CC1	inactive	
ClC1=C(Cl)C(Cl)(Cl)C(Cl)=C1Cl	inactive	
